The values that follow come from ChEMBL document CHEMBL5724796, “Tm Shift (DSF) assay results for EUbOPEN Chemogenomics Library” (2024).

SMILES strings stand for the structures.

What all share (conditions): Compound concentration 20.0 uM
The target of test [1] is Tyrosine-protein kinase ABL1 (Homo sapiens) (UniProt P00519).
Test [2] deals with Bromodomain-containing protein 4 (Homo sapiens) (UniProt O60885).
The target of test [3] is Cyclin-dependent kinase 2 (Homo sapiens) (UniProt P24941).
Test [4] has as its target Casein kinase I isoform delta (Homo sapiens) (UniProt P48730).
Test [5] deals with Glycogen synthase kinase-3 beta (Homo sapiens) (UniProt P49841).
Glycogen synthase kinase-3 beta (Homo sapiens), sequence (P49841 whole entry, looked up): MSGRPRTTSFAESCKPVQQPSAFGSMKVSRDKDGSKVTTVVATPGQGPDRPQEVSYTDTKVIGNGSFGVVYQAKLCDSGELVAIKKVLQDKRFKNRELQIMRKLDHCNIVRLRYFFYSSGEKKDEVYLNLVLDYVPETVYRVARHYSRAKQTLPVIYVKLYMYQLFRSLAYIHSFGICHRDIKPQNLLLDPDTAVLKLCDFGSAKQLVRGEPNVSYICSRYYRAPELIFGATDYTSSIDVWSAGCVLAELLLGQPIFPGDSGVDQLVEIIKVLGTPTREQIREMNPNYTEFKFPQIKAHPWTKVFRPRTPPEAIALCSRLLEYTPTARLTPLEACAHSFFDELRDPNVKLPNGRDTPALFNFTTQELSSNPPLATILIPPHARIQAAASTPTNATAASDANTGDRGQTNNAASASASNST
Test [6] concerns the target Mitogen-activated protein kinase 1 (Homo sapiens) (UniProt P28482).
In test [7] the target is T1, Aurora kinase A (Homo sapiens) (UniProt O14965).
T1 sequence (whole entry): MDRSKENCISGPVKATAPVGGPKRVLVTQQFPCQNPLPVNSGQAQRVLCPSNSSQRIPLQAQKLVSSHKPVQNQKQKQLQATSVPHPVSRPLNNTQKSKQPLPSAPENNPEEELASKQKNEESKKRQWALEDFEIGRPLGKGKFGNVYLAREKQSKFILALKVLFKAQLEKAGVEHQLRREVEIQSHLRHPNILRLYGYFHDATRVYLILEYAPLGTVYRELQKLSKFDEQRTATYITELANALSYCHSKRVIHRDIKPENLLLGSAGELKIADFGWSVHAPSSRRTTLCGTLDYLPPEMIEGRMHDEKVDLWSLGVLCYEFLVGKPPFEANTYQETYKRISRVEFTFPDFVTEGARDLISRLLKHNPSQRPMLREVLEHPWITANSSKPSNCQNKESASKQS

Test [8] addresses T2, Transcription intermediary factor 1-alpha (Homo sapiens) (UniProt O15164).
T2 sequence (whole entry): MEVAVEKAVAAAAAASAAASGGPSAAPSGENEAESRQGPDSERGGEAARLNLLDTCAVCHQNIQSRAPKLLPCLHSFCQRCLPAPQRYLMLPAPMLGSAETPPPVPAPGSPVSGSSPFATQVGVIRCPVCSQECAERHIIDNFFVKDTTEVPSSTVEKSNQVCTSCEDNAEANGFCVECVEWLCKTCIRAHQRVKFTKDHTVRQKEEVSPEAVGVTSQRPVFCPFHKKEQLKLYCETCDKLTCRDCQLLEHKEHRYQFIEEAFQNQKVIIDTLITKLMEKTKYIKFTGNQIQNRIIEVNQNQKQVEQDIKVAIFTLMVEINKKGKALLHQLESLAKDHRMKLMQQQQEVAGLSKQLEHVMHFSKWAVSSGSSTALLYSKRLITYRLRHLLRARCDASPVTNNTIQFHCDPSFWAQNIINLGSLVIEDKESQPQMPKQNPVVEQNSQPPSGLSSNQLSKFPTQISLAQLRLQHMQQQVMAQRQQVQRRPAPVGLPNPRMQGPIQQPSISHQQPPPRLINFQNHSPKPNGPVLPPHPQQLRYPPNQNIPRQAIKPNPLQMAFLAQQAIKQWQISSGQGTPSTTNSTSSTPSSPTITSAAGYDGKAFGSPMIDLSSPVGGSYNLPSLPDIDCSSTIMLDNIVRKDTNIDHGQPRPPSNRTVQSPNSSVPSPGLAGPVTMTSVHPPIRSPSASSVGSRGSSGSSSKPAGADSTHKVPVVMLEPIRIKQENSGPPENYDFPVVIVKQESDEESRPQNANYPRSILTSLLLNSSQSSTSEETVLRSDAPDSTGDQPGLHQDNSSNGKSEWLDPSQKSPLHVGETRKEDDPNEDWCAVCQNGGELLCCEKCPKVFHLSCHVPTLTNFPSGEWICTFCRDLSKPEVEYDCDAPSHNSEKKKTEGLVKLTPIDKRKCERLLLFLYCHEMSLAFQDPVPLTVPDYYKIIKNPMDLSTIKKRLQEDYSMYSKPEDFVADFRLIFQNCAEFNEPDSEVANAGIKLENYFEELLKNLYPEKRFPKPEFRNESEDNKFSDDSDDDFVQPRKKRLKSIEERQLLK

Mitogen-activated protein kinase 1 (Homo sapiens), sequence (P28482 whole entry): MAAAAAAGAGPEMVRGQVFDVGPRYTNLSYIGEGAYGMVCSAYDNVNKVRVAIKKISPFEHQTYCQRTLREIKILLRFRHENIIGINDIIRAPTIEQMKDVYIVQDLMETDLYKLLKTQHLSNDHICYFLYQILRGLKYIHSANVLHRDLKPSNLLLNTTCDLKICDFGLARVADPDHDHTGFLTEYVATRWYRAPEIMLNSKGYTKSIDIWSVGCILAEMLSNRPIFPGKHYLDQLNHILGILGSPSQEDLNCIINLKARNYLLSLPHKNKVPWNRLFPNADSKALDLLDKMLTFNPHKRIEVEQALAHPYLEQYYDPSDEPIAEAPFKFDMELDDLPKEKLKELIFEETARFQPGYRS
Casein kinase I isoform delta (Homo sapiens), sequence (P48730 whole entry, looked up, canonical isoform): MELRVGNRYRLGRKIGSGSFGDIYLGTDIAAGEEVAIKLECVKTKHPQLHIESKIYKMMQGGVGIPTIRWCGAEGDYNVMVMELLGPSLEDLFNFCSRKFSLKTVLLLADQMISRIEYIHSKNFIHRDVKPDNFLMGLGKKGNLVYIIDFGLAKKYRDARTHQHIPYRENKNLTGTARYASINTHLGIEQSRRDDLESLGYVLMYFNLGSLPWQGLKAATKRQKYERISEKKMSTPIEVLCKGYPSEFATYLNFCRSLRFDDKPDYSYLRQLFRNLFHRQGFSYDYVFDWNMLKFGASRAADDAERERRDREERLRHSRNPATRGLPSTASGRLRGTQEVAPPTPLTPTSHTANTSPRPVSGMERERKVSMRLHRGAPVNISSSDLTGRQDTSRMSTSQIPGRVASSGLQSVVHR
Tyrosine-protein kinase ABL1 (Homo sapiens), sequence (P00519 whole entry): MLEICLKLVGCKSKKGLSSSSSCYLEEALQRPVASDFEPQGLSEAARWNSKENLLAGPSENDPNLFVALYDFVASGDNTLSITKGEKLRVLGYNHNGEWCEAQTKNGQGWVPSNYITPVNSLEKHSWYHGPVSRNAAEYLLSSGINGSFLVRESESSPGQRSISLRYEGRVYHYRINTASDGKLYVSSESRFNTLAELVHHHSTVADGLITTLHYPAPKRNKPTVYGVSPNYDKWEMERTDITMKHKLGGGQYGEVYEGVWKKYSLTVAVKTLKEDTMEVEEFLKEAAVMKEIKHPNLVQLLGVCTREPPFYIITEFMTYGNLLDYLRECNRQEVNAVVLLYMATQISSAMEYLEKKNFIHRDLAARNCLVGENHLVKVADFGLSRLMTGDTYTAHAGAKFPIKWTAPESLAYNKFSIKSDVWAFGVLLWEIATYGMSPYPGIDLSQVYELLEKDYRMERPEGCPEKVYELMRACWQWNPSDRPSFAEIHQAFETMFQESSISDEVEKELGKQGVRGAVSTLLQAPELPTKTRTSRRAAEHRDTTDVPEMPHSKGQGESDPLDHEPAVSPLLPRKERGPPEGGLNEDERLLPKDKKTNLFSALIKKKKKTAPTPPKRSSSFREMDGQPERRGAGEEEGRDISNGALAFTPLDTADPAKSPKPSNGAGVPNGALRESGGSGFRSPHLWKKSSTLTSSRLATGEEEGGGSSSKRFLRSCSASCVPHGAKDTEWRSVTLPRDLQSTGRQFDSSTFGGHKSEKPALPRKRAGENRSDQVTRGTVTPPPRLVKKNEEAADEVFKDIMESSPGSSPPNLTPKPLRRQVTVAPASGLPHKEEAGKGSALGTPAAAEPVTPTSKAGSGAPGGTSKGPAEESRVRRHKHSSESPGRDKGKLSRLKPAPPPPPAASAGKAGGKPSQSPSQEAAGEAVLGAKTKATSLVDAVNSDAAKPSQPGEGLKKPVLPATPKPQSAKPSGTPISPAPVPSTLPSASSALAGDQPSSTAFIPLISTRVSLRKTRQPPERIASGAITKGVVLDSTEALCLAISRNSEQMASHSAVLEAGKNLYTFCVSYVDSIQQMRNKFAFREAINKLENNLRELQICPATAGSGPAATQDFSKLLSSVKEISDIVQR

Take `Cc1cc(C)c(CNC(=O)c2cc(Cl)c3c(c2C)O[C@@](C)([C@H]2CC[C@H](N(C)C)CC2)O3)c(=O)[nH]1`: the ΔTm in test [1] was 0.37 °C; in test [2] it was -1.88 °C; in test [3], 0.46 °C; in test [4] it was 0.43 °C; in test [5], -0.76 °C; in test [6], 0.07 °C. The figures for the shift in melting temperature (ΔTm) in test [7] and in test [8] were -0.52 °C and -2.02 °C, respectively.

For the compound `CCS(=O)(=O)N1CC(CC#N)(n2cc(-c3ncnc4[nH]ccc34)cn2)C1`, the ΔTm in test [1] is 2.37 °C; in test [2], -1.2 °C; in test [3], 0.85 °C; in test [4], 1.28 °C; in test [5] it was 3.43 °C; in test [6], 0.18 °C. In addition, the shift in melting temperature (ΔTm) in test [7] was 5.08 °C; in test [8], -0.73 °C.

Consider `CS(=O)(=O)c1ccc(-c2cnc(NCc3ccco3)n3cnnc23)cc1`, for which the thermal shift (ΔTm) is 0.92 °C in test [1]; -0.86 °C in test [2]; 0.28 °C in test [3]; 0.44 °C in test [4]; -2.03 °C in test [5]; 0.02 °C in test [6]. For the same compound, the ΔTm in test [7] is 0.67 °C; in test [8] it was -1.77 °C.

Take `O=C(CN1CCN(c2ccc(F)cn2)CC1)Nc1nc2c(s1)CCCC2`: the thermal shift (ΔTm) in test [1] is 0.42 °C; in test [2], -2.75 °C; in test [3] it was 0.14 °C; in test [4], -0.25 °C; in test [5] it was 0.02 °C; in test [6], 0.86 °C. The shift in melting temperature (ΔTm) in test [7] was -1.16 °C; in test [8], -2.28 °C.

As to `Cc1ncsc1-c1ccc(CNC(=O)[C@@H]2C[C@@H](O)CN2C(=O)[C@@H](NC(=O)COCCOCCOc2ccc(-c3ccc4ncnc(Nc5ccc(OCc6cccc(F)c6)c(Cl)c5)c4c3)cc2)C(C)(C)C)cc1`, the ΔTm in test [1] is 2.92 °C; in test [2], 5.48 °C; in test [3] it was 5.97 °C; in test [4] it was -3.34 °C; in test [5] it was 9.57 °C; in test [6], -2.89 °C. The thermal shift (ΔTm) in test [7] was 7.09 °C; in test [8], 10.8 °C.

For `CCC(=O)N1CCOc2c(cc(-c3cc(OC)cc(OC)c3)cc2C(=O)N[C@H]2CCCN(C)C2)C1`, the ΔTm in test [1] is 0.72 °C; in test [2], -0.15 °C; in test [3] it was 0.57 °C; in test [4], 0.5 °C; in test [5], -1.27 °C; in test [6], 0.1 °C. Also, the ΔTm was 0.01 °C in test [7] and -2.74 °C in test [8].

For the compound `CC(=O)N[C@@H](Cc1ccc(O)cc1)C(=O)N[C@H](C(=O)N[C@@H](C)C(=O)N[C@@H](CC(=O)O)C(=O)COC(=O)c1c(C)cccc1C)C(C)C`, the ΔTm in test [1] was 0.26 °C; in test [2], -2.81 °C; in test [3], 0.14 °C; in test [4] it was 0.17 °C; in test [5], -0.23 °C; in test [6] it was -0.06 °C. For the same compound, the thermal shift (ΔTm) was -0.54 °C in test [7] and -0.84 °C in test [8].

In the case of `CC(C)C(=O)c1c(C(C)C)nn2ccccc12`, the ΔTm in test [1] is 0.8 °C; in test [2] it was -2.97 °C; in test [3] it was 0.95 °C; in test [4], 0.19 °C; in test [5], -0.21 °C; in test [6], 0.12 °C. The values for the ΔTm in test [7] and in test [8] were -2.35 °C and 0.7 °C, respectively.

For the compound `Nc1nc2cc(CC[C@H]3C[C@@H](n4ccc5c(N)ncnc54)[C@H](O)[C@@H]3O)ccc2cc1Br`, the ΔTm is 2.92 °C in test [1]; -1.76 °C in test [2]; -4.38 °C in test [3]; 4.13 °C in test [4]; -8.32 °C in test [5]; -17 °C in test [6]. Further, the ΔTm is -10 °C in test [7] and -0.53 °C in test [8].

Take `CNc1nccc(CN(CC2CCNCC2)S(=O)(=O)c2ccc(S(=O)(=O)N(Cc3ccc(Cl)cc3)C3CCCC3)cc2)n1`: the ΔTm in test [1] was 0.85 °C; in test [2] it was -3.15 °C; in test [3], 0.06 °C; in test [4] it was 0.31 °C; in test [5] it was 0.43 °C; in test [6], 0.57 °C. Also, the ΔTm in test [7] was -2.49 °C; in test [8], -0.52 °C.

What is called ΔTm is the shift of the melting midpoint relative to a reference.
